TRHR ag: activates the human TRH receptor. AID 493084. activation, % at 2 µM. 360,000 compounds, 0.18% hits. TRHR cells, calcium flux fluo-8, FDSS agonist mode. P34981; also: 0% is about no effect
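Agonist-mode FDSS calcium read (Ex 480/Em 530, 1 s cycles) in 1536-well TRHR cells with fluo-8 dye, after 10-cycle baseline and 23 nL compound addition; TRH at EC20 (10 nM final) added afterwards for the enhancer phase.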
D1 ag: agonists of human D1 dopamine receptor | P21728 | HEK293 T-REx D1 cells, calcium flux, agonist mode | activation, % at 2 µM | 360,000 compounds, 1% hits | AID 504660; also: 0% is about no effect
Target sequence (P21728 whole entry, looked up): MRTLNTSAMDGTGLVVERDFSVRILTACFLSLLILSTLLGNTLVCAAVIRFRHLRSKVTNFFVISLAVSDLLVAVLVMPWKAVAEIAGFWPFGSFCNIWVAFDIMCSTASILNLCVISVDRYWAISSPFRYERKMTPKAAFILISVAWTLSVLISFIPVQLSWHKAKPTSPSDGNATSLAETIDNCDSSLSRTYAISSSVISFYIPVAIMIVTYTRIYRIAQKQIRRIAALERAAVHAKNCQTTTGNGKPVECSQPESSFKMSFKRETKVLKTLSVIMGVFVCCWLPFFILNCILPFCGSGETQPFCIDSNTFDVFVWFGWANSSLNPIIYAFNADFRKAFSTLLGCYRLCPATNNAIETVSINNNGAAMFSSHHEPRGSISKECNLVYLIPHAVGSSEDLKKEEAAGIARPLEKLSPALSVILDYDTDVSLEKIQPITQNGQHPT
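Inducible HEK293 T-REx D1 cells, force-coupled to calcium signalling, were plated at 4000 cells/well with tetracycline and held overnight at 30 C. After no-wash calcium dye loading, compound-evoked calcium rise over 180 s flagged agonists.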
D1 potentiator: potentiators of human D1 dopamine receptor | P21728 | HEK293 TREx D1 cells, calcium flux, dopamine EC20 potentiation | potentiation, % at 10 µM | 360,000 compounds, 0.036% hits; in the data active = potentiation above about 30%; also: 0% is about no effect
TRHR PAM: TRH receptor (human) allosteric enhancement. enhancement, % at 2 µM. TRHR cells, fluo-8 calcium fluorescence, EC20 TRH enhancement. P34981. 360,000 compounds, 0.66% hits; in the data active = enhancement above about 30%; also: 0% is about no effect
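Enhancer read-out: after compound pinning and an initial kinetic agonist-mode read, an EC20 of TRH (10 nM final) was injected and fluo-8 calcium signal (Ex 480/Em 530) followed at 1 s/cycle for 100 cycles in TRHR-expressing cells.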
D1 antagonist: human D1 dopamine receptor antagonism; P21728; HEK293 TREx D1 cells, calcium flux, dopamine EC80; active compounds read low; activity change, negative = inhibition, % at 10 µM; 360,000 compounds, 3.2% hits; in the data active = activity change below about -30%; also: % is scaled to controls: 0 for no effect and ±100 for the full control effect
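Tetracycline-induced HEK293 T-REx cells with force-coupled D1 receptor were loaded with a no-wash calcium dye. Compound was added after a 10 s baseline and read kinetically for 180 s; EC80 dopamine was then added and calcium flux followed another 180 s.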
Starred values were filed as active, the others as inactive. In the library only some 4.7% were active in any assay of this set; here they are far more common. Rule as the data show it, unless noted: active = activation above about 30%; inactive = the rest.

SMILES	TRHR ag	D1 ag	D1 potentiator	TRHR PAM	D1 antagonist
CCc1noc(C)c1C(=O)N(CC)c1nc2c(C)cccc2s1	0	5	-6	-4	2
Cc1cc2c(C)nc(-c3ccccc3)nc2o1	0	0	-6	0	-50*
O=C(NCC1CCCO1)c1ccc(S(=O)(=O)Nc2ccccc2F)cc1 (stereo not given)	0	3	-4	-7	-38*
CCOc1ccc(N(CC(=O)Nc2ccc(C)c(C)c2)S(=O)(=O)c2c(C)noc2C)cc1	0	3	-3	-10	-10
N#Cc1c(NC(=O)c2cc3nc(-c4ccc(Br)cc4)cc(C(F)(F)F)n3n2)sc2c1CCCC2	0	3	2	1	19
CC(C)(C)C1CCc2c(C(=O)NNC(=O)/C=C/C(=O)O)csc2C1 (stereo not given)	1	1	-5	-12	-32*
Cc1cc(C)c2c(N)c(C(=O)Nc3cccc(C)c3C)sc2n1	0	1	0	-8	-31*
CC(=O)Nc1ccc(S(=O)(=O)N2CCN=C2SCc2ccc(F)cc2)cc1	-1	37*	-20	-2	-26
CCOC(=O)c1ccc(NC(=O)CC2S/C(=N/N=C/c3c[nH]c4ccccc34)NC2=O)cc1 (stereo not given)	0	1	2	5	-36*
CCN(CC)c1ccc(NC(=O)CN(C)Cc2cccs2)cc1	-1	-1	-1	-9	-7
Cc1ccc(-c2cn3nc(-c4ccccc4)c(-c4ccccc4)nc3n2)cc1	4	43*	5	3	0
O=C(Nc1cnc2ccccn2c1=O)c1ccc(F)cc1	1	3	-5	1	4
CCOC(=O)/C(=C\c1ccc([N+](=O)[O-])o1)NC(=O)c1ccccc1	2	27	-3	-7	-36*
O=C(NCCN1CCN(c2ccccc2F)CC1)C1c2ccccc2C(=O)N2CCc3ccccc3C12 (stereo not given)	0	0	-4	1	-44*
Cn1cc([N+](=O)[O-])c(C(=O)NC2CCCCCC2)n1	1	2	-3	11	5
COc1ccc(NC(=O)NNC(=O)COc2ccc3cc(Br)ccc3c2)cc1OC	1	8	0	-4	-3
CCN(CC)CCCNC(=O)c1cc(Nc2ccc(OC)cc2OC)nc2ccccc12	0	1	-9	-1	-12
CCN1CCN(c2ccccc2NC(=O)C(C)Oc2ccc(C(C)=O)cc2)CC1 (stereo not given)	0	0	-4	7	-49*
COc1ccccc1Cn1c(/C=C/c2ccccc2)nc2ccccc21	1	10	-5	2	-31*
Cc1cc(C)cc(OCC(=O)Nc2c(C)ccc3nsnc23)c1	-1	0	0	-1	8
CCOC(=O)C1=C(c2ccccc2)N=c2s/c(=C\c3cccc(O)c3)c(=O)n2C1c1cccs1 (stereo not given)	1	8	-1	11	-20
CCOC(=O)c1c(Oc2ccc(OC)cc2)nnc(-c2ccccc2)c1-c1ccccc1	1	6	-1	-14	-2
Cc1nn(-c2ccc(N3CCOCC3)nn2)c(C)c1CCC(=O)N1CCN(C)CC1	0	1	-6	20	-1
COc1cccc(/C=N/n2c(SC)nnc2-c2ccccc2)c1O	5	30*	-2	5	-1
CCC(C)c1ccc(C(C)NC(=S)NCc2ccc(F)cc2)cc1 (stereo not given)	3	21	-4	0	-14
SMILES	TRHR ag	D1 ag	D1 potentiator	TRHR PAM	D1 antagonist
CC(=O)c1ccc(N2CCN(C(=O)c3ccc(OCc4c(C)noc4C)cc3)CC2)cc1	-1	8	-2	-2	-32*
CCOc1ccc(-c2c(C(=O)N/N=C/c3ccc(OC(C)C)cc3)nnn2-c2nonc2N)cc1	0	19	6	-7	43
CCCNC(=O)COc1coc(CN2CCN(c3cccc(Cl)c3)CC2)cc1=O	0	5	-4	-1	12
CC(=O)c1cccc(NC(=O)Cn2c(C)c3cnn(-c4ccccc4)c(=O)c3c2C)c1	1	1	0	0	8
O=C(c1ccco1)N1CCN(S(=O)(=O)c2ccc([N+](=O)[O-])cc2)CC1	1	3	0	2	-34*
Cc1ccc(/C=C/c2nc3ccccc3c(=O)[nH]2)cc1	1	2	-4	1	-40*
